Assay results reported in PubChem BioAssay AID602440 (Sanford-Burnham Center for Chemical Genomics, 2012).
Hit rate of the full screen: of about 360,000 compounds, about 2,300 (0.64%) were called active. What follows is part of a selection rich in actives, with near analogues and random picks from the rest. Unmarked numbers belong to inactive results. Cut-off read from the data, not from the text of the source: active = inhibition mostly above about 40% (no sharp cut-off); inactive = mostly below about 27%.

The compounds below were run against Sentrin-specific protease 8 (Homo sapiens) (UniProt Q96LD8) (assay: human SENP8 protease inhibitors, primary screen, biochemical, fluorescence, Nedd8 protein substrate, uHTS (AID 602440)). Conditions: recombinant SENP8, Nedd8 substrate fluorescence; at 20 µM; hits give high values.
Sentrin-specific protease 8 (Homo sapiens), sequence (Q96LD8 whole entry, looked up): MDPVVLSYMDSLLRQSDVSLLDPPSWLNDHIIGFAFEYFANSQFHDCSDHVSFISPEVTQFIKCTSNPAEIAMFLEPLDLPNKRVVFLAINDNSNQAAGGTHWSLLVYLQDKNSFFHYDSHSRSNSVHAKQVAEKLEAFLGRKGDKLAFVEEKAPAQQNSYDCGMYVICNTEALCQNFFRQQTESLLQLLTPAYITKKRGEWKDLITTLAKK

Compound	inhibition
C/C(=N/NC(=O)c1ccc(Br)o1)c1ccc(C)o1	-3.6%
CC1(C)C2CCC1(C)C(OC(=O)CCn1ccnc1)C2 (stereo unspecified)	22.1%
CSCC[C@H](NC(=O)CCCn1nnc2ccccc2c1=O)C(=O)O	38.5%
O=C(c1cccnc1)N(c1cc2sc(=O)oc2c2ccccc12)S(=O)(=O)c1ccccc1	7.7%
CCOc1ccc(C(C)NC(=O)CN2C(=O)NC3(CCCCC3)C2=O)cc1OCC (stereo unspecified)	4.1%
CC(C)Cc1nnc(NC(=O)CCNC(=O)c2ccccc2Cl)s1	8.4%
COC(=O)CN1C(=O)C(C)(C)Oc2ccc(C(=O)Nc3cccc(OC)c3)cc21	1.3%
O=C(CSc1nnc2ccccn12)c1ccccc1	-1.2%
CC1CCN(c2ccc3c(c2)S(=O)(=O)c2cc(C(=O)O)ccc2C3=O)CC1	-15.6%
Cc1ccc(N(C(=O)c2ccc(S(=O)(=O)N(C)C)cc2)C2C=CS(=O)(=O)C2)cc1 (stereo unspecified)	9.3%
CCc1ccccc1NC1c2ccccc2C(=O)N1c1cccnc1 (stereo unspecified)	41% (active)
NC1=CC(=O)C(=O)c2cccnc21	95% (active)
O=C(COC(=O)c1ccc(Br)o1)NC12CC3CC(CC(C3)C1)C2	10%
O=[N+]([O-])c1ccc(COc2ccccc2CN2CCOCC2)cc1	-0.2%
COc1ccc(OC)c(NC(=O)c2ccc3c(c2)CCN3S(C)(=O)=O)c1	3%
CCOC(=O)c1ccc(COC(=O)CCc2nc(-c3ccccc3)c(-c3ccccc3)o2)cc1	-13.2%
CC(NC(=O)C1CCC(CNc2c(N3CCOCC3)c(=O)c2=O)CC1)c1ccccc1 (stereo unspecified)	9.1%
CC1CN(C(=O)c2ccccc2NS(=O)(=O)c2cccc([N+](=O)[O-])c2)CC(C)O1 (stereo unspecified)	4.5%
Cc1ccc(S(=O)(=O)/N=C2\C=C(NS(=O)(=O)c3ccc(C)cc3)C(=O)c3ccccc32)cc1	89.9% (active)
Cn1c2ccccc2n2c(=O)c(=O)n(CC(=O)c3ccc(F)cc3)nc12	-7.8%
C=C(C)Cn1c(C)cc(C)c(S(=O)(=O)c2ccccc2C)c1=O	20.8%
Cc1ccc(F)cc1NC(=O)c1cccc(N(C)C)c1	-82.7%
Cc1cccc2nc(CNc3ccc(F)cc3)cn12	-86.7%

Compound	inhibition
Cc1ccc(NS(=O)(=O)c2ccc3c(c2)oc(=O)n3C)c(C)c1	12.2%
COc1cc(N2CCCC2)c(OC)cc1/C=C(/C#N)c1cccc(Br)c1	75.3% (active)
Cc1ccc2[nH]cc(CCCN3C(=O)c4ccccc4C3=O)c2c1	8.9%
COc1ccc(CN2CN(C(C)C)CSC2=S)cc1	6.1%
CCOC(=O)CNC(=O)N1c2ccccc2Sc2ccccc21	47.5% (active)
Nn1cnnc1N/N=C/c1cc([N+](=O)[O-])c(Cl)cc1Cl	51.7% (active)
CCN(CC)c1ccc(S(=O)(=O)N2CCCCC2)cc1NC(=O)C1=COCCO1	5.2%
Cc1ccc(C(=O)N/N=C\c2cc(Br)c(Br)o2)cn1	58.6% (active)
CC(=O)Nc1ccc(S(=O)(=O)N2CCC(NC(=O)c3ccccc3)CC2)cc1	9%
O=C(NC1CC1)C1=C[C@H](c2coc3ccccc3c2=O)C[C@H](OCCCCO)O1	-5%
O=C(Cn1ccc(=O)[nH]c1=O)Nc1ccc(C(=O)O)c(O)c1	7.9%
Cc1c(NS(=O)(=O)c2cccc(C(=O)Nc3ccc(SC(F)F)cc3)c2)c(=O)n(-c2ccccc2)n1C	-1.9%
C[C@H](NC(=O)c1ccccc1Cl)C(=O)OCC(=O)N1CCN(c2ccccc2)CC1	12.8%
CCCC(O)(c1ccc(OC)cc1)C(CN(C)C)c1ccccc1 (stereo unspecified)	10.7%
O=[N+]([O-])c1ccc(N2CCN(S(=O)(=O)c3ccccc3)CC2)cc1N1CCc2ccccc2C1	-132%
Nc1cccc(S(=O)(=O)Nc2ccc(SC(F)F)cc2)c1	5.2%
CC(C)CCNC(=O)C1CCC(CNc2c(N3CCC(C)CC3)c(=O)c2=O)CC1 (stereo unspecified)	42.8% (active)
COc1ccc(/C=C2/C(=O)OCc3cc(OC)c(OC)cc32)c(OC)c1	20.7%
CCC(C)NC(=O)c1ccc(NC(=O)CC2SC(N3CCCCC3)=NC2=O)cc1 (stereo unspecified)	0.4%
Cc1cc(N2C(=O)C(=O)/C(=C(/O)c3ccc(Cl)cc3)C2c2cccc(Br)c2)no1 (stereo unspecified)	-138%
O=C(NNc1nc(N2CCCC2)nc(N2CCCC2)n1)c1ccccc1	5.2%
CC1CC2=C(CC1/C=N/NC(N)=S)C(C)(C)CCC2 (stereo unspecified)	12.2%
CC(=O)Nc1ccc(NC(=O)COc2ccc(S(=O)(=O)NC(C)c3ccccc3)cc2)cc1 (stereo unspecified)	8.8%

Compound	inhibition
CCC(=O)N1CCC(C(N)=O)(N2CCCCC2)CC1	23.1%
O=C(CCC1CCCC1)N=C1SC2CS(=O)(=O)CC2N1Cc1ccccc1 (stereo unspecified)	8.9%
CCCCCCCCCCCCCCCC(=O)OC/C=C(C)/C=C/C=C(C)/C=C/C1=C(C)CCCC1(C)C	40.9% (active)
COc1ccc(C(=O)CCc2ccccc2O)c(OC)c1	9.3%
C/C(N)=C(/C#N)C(=O)COC(=O)c1cc(-c2cccc(Br)c2)nc2ccccc12	-25.4%
O=C1c2ccccc2C(=O)C1c1ccccc1	4.5%
Cc1ccc(-c2nn(-c3ccccc3)cc2/C=C/C(=O)Nc2cccc(S(N)(=O)=O)c2)cc1	-81.3%
CC(C)c1cc(Cn2c3ccccc3c(=O)n2C(C)Cn2cc(C3CC3)nn2)on1 (stereo unspecified)	-395%
O=C(NCc1ccco1)/C(=C\c1cccc([N+](=O)[O-])c1)NC(=O)c1ccco1	9.4%
COc1ccc(S(=O)(=O)n2cnc3ccccc32)c(C)c1	12.5%
CN(C)S(=O)(=O)c1ccc(C(=O)NCC2(N3CCOCC3)CCCCC2)cc1	5.2%
CC(C)C[C@H](NC(=O)N1CC(=O)Nc2ccccc21)C(=O)N[C@H](Cc1ccccc1)C(=O)O	28.1%
CCc1[nH]nc(C(=O)N2CCCC(CO)(Cc3ccc(F)cc3F)C2)c1C (stereo unspecified)	3.5%
Cc1cc(C)cc(NC(=O)NC2CCCCCCC2)c1	1.8%
NC(=O)C1CCN(CC(O)CSc2ccc(F)cc2)CC1 (stereo unspecified)	17%
COc1ccc(-c2c(C)nn3c(N4CCC(C(=O)N5CCCCC5)CC4)cc(C)nc23)cc1OC	-21.1%
CC[n+]1cc(C)ccc1/C=C/c1ccc(N(C)C)cc1	18.1%
O=C(c1ccc(S(=O)(=O)NCc2ccco2)cc1)N1CCN(c2ccccc2)CC1	17.9%
CCc1ccccc1NC(=O)NCCN1CCCCC1	12.7%
CCOC(=O)CNC(=O)CN1C(=O)CCSc2ccccc21	16.5%
COC(=O)CCCC1=CC2=C(c3ccccc3)C(=O)C(C)(OC(=O)C3CCCC3)C(=O)C2=CN1c1ccc(OC)cc1 (stereo unspecified)	-154%
CCn1cc(C(=O)N2CC(C)CC(C)C2)c(=O)c2cc(S(=O)(=O)N3CCCC3)ccc21 (stereo unspecified)	11.3%
CN(C)c1ccc(/C=C2\NC(=S)N(Cc3ccccc3)C2=O)cc1	46.7% (active)

Compound	inhibition
O=C1C=C(NS(=O)(=O)c2ccccc2)C(=O)c2ccccc21	51.3% (active)
CCn1c(=O)cc(SCC(=O)NCCC2=CCCCC2)c2ccccc21	-40.2%
Cc1cccc(C)c1NC(=O)CNC(=O)C1CCCC1	11.2%
Cn1c(N)c(C(=O)COC(=O)C23CC4CC(CC(C4)C2)C3)c(=O)n(C)c1=O	12%
Cc1cc(C)cc(OCC(=O)Nc2ccc(N3CCOCC3)cc2N2CCOCC2)c1	17.3%
CC1=NOC(=O)/C1=C\c1ccccc1	42.9% (active)
COc1cc(NC(=O)COC(=O)c2ccc([N+](=O)[O-])s2)cc(OC)c1OC	26.8%
CN(C)c1nc(N)nc(Cn2nnc(-c3ccc(C(F)(F)F)cc3)n2)n1	17.2%
CCN1C(=O)C(CC(=O)Nc2cc(C)ccc2C)SC1=Nc1ccc(S(N)(=O)=O)cc1 (stereo unspecified)	13.6%
O=C1NC(=O)C2C1C(c1ccc([N+](=O)[O-])cc1)=NN2Cc1ccccc1 (stereo unspecified)	-27.9%
O=C(NCCCc1ccccc1)C1CCC(CNc2c(N3CCCCC3)c(=O)c2=O)CC1 (stereo unspecified)	23.4%
O=C1NNC(c2ccccc2)=N/C1=C\c1ccc(Cl)cc1	64% (active)
CC1(C(=O)Nc2cccc3c2CCCC3)CCN1C(=O)CCc1ccc(Cl)cc1Cl (stereo unspecified)	10.4%
CN1CCN(S(=O)(=O)c2ccc(N3CCN(c4ccccc4O)CC3)c([N+](=O)[O-])c2)CC1	39.2% (active)
Cc1cc(O)c(NC(=O)c2ccc(C)c([N+](=O)[O-])c2)cc1C	3.9%
COc1ccc(C(=O)N2CCC(C(=O)Nc3cccc(C)c3)CC2)cc1OC	9.3%
CC(C)CC[n+]1ccn(C2=C([O-])c3ccccc3C(=O)/C2=N\S(=O)(=O)c2ccccc2)c1	54% (active)
N#Cc1c(N)nc2c3c(sc(=N)c2c1N)NC(=O)CC3c1ccccc1Cl (stereo unspecified)	-174%
Oc1c(CN2CCOCC2)ccc(CN2CCOCC2)c1O	79% (active)
COc1ccc(S(=O)(=O)Nc2ccc3cn[nH]c3c2)cc1[N+](=O)[O-]	45.4% (active)
CCc1ccc(-c2nnn(Cc3nn[nH]n3)n2)cc1	41.5% (active)
CN(CCc1ccccn1)C(=O)CCC1CCCN(Cc2ccccc2OC(F)F)C1 (stereo unspecified)	29.2%
